Experimental data taken from PubChem BioAssay (EPA / NIEHS).
Calls of active or inactive are those of the source. Rule for the calls: active = hit-call score of the fitted dose curve at least 0.9, where 1 is the maximum; inactive = score below 0.9.

Read-out: Matrix Metallopeptidase 1 (MMP1), MMP1 (gene 4312)
Test: BSK_hDFCGF_MMP1: BioMAP Diversity Plus: hDFCGF Assay for Matrix Metallopeptidase 1 (MMP1) Biomarker Activity (AID 2283064)
Details: primary human foreskin fibroblasts; actives raise or lower the signal
Protocol: BSK_hDFCGF is a cell-based, multiplexed-readout assay that uses foreskin fibroblast, a human skin primary cell, with measurements taken at 24 hours after chemical dosing in a 96-well plate.BSK_hDFCGF_MMP1 is an assay component measured in the BSK_hDFCGF assay. It measures MMP-1 antibody related to regulation of gene expression using ELISA technology.Data from the assay component BSK_hDFCGF_MMP1 was analyzed into 1 assay endpoint. This assay endpoint, BSK_hDFCGF_MMP1, was analyzed with bidirectional fitting relative to DMSO as the negative control and baseline of activity. Using a type of binding reporter, gain or loss-of-signal activity can be used to understand changes in the signaling as they relate to the gene MMP1. Furthermore, this assay endpoint can be referred to as a primary readout, because this assay has produced multiple assay endpoints where this one serves a signaling function. To generalize the intended target to other relatable targets, this assay endpoint is annotated to the protease intended target family, where the subfamily is matrix metalloproteinase.
The levels of cell surface (or secreted, indicated by the prefix "s") biomarker endpoints were measured by ELISA. Overt cytotoxicity to cells in confluent adherent cultures (all systems other than the BT system) was assessed by measuring total protein levels using sulforhodamine B (SRB) staining in parallel cultures at the time of biomarker measurements, indicated as SRB endpoints. For proliferation assays for adherent cell types, individual cell types are cultured at sub-confluence and relative cell numbers quantified by SRB staining at time points optimized for each system (48 h: 3C and CASM3C systems; 72 h: BT and HDF3CGF systems; 96 h: SAg system). SRB was performed by staining cells with 0.1% SRB after fixation with 10% TCA and reading wells at 560 nm.Viability and proliferation of PBMC (T cells) was quantified by Alamar Blue reduction for the SAg and BT systems. For PBMC viability (referred to as PBMC Cytotoxicity within the assay endpoint names), cells were plated (75,000/well in a 96-well plate) and then chemical samples added for 1 h before addition of activators, SEB and TSST-1 (20 ng/mL final concentration each). Cells were incubated for 90 h. Then, Alamar Blue (20 uL/well) (Invitrogen, Cat DAL1100) was added for 6 h, and the plates were read with a fluorescence microplate reader at 546/580 nm (excitation/emission). For PBMC proliferation, cells were plated and activated as above but incubated for only 16 h prior to addition of Alamar Blue. Plates were read after 6 h.

Row | Structure (SMILES) | AC50 | outcome
1 | O=C1CCC(C2CCCCC2)CC1 | 33.3 µM (active) | –
2 | Cc1c2ccccc2c(C)c2c1ccc1ccccc12 | – | inactive
3 | CCCCCCCCCCCC[N+](C)(C)C | 4.94 µM (active) | –
4 | CN(C)c1ccc(C(=C2C=CC(=[N+](C)C)C=C2)c2ccc(N(C)C)cc2)cc1 | 5.45 µM (active) | –
5 | CN1C(=O)CC[C@H]1c1cccnc1 | – | inactive
6 | CC(=O)N1CCN(c2ccc(OC[C@H]3CO[C@](Cn4ccnc4)(c4ccc(Cl)cc4Cl)O3)cc2)CC1 | 32.6 µM (active) | –
7 | CN(C[C@@H](CC[N+]12CCC(C3CCCCC3)(CC1)CC2)c1ccc(Cl)c(Cl)c1)C(=O)c1cc(C(F)(F)F)cc(C(F)(F)F)c1 | 7.58 µM (active) | –
8 | Cc1ncc(CO)c(CO)c1O | – | inactive
9 | O=C(O)Cc1cc(I)c(Oc2ccc(O)c(I)c2)c(I)c1 | 19.4 µM (active) | –
10 | OC12N=C(c3ccccc3)SC1Cc1cc(Cl)ccc12 (stereo not given) | – | inactive
11 | O=C1O[C@H]([C@@H](O)CO)C(O)=C1O | – | inactive
12 | COc1cc(C(=O)NC2CCN(C)CC2)ccc1Nc1ncc2c(n1)N(C1CCCC1)CC(F)(F)C(=O)N2C | 18.6 µM (active) | –
13 | CC(O)CC(C)(C)O (stereo not given) | – | inactive
14 | CCN(Cc1cccnc1)C(=O)c1cccc(Cl)c1[C@]1(C)C(=O)N(Cc2ccc(OC)cc2OC)c2ccc(Cl)cc21 | 5.9 µM (active) | –
15 | c1ccc2ccccc2c1 | – | inactive
16 | Oc1ccccc1 | – | inactive
17 | CCCCCCCCOC(=O)c1cc(O)c(O)c(O)c1 | 37.6 µM (active) | –
18 | CN(C)C(=O)C1(N2CCCCC2)CCN(CC[C@@]2(c3ccc(Cl)c(Cl)c3)CN(C(=O)c3ccccc3)CCO2)CC1 | 29.2 µM (active) | –
19 | O=CCCCC=O | 31.6 µM (active) | –
20 | CN1C(=O)N(c2ccccc2Br)Cc2cnc(Nc3ccc4c(c3)OCC(CO)O4)nc21 (stereo not given) | 9.31 µM (active) | –

Row | Structure (SMILES) | AC50 | outcome
21 | O=c1c(-c2ccc(O)cc2)coc2cc(O)cc(O)c12 | 15.1 µM (active) | –
22 | CCN(CC)C(=O)c1cc(S(=O)(=O)Cc2ccccc2)c(N2CCC(c3ccccc3)CC2)cc1N(CC)CCN(C)C | – | inactive
23 | O=C1c2ccccc2C(=O)N1CCc1noc(-c2ccc(CN3CCCCCC3)s2)n1 | – | inactive
24 | CC[C@@H]1C[C@H](N(Cc2cc(C(F)(F)F)cc(C(F)(F)F)c2)C(C)=O)c2cc(C(F)(F)F)ccc2N1C(=O)OC(C)C | – | inactive
25 | Clc1ccccc1C(c1ccccc1)(c1ccccc1)n1ccnc1 | 7.77 µM (active) | –
26 | CC/C(=C(/CC)c1ccc(O)cc1)c1ccc(O)cc1 | 28.6 µM (active) | –
27 | Cc1cc(F)ccc1-c1cc(N2CC[C@@H](O)[C@H]2CO)ncc1N(C)C(=O)C(C)(C)c1cc(C(F)(F)F)cc(C(F)(F)F)c1 | 16.7 µM (active) | –
28 | CCO[Si](CCCNC(N)=O)(OCC)OCC | – | inactive
29 | Clc1cc(Cl)c2c(c1)N=C1CCCCCN1C2 | – | inactive
30 | CCCCCCCC[Si](OCC)(OCC)OCC | – | inactive
31 | CCN(Cc1cccc(S(=O)(=O)O)c1)c1ccc(C(=C2C=CC(=[N+](CC)Cc3cccc(S(=O)(=O)O)c3)C=C2)c2ccccc2S(=O)(=O)[O-])cc1 | – | inactive
32 | O=C=NCCCCCCN=C=O | – | inactive
33 | CCCC(=O)OCCC(C)C | – | inactive
34 | Oc1ccc2ccccc2c1 | – | inactive
35 | CC1(C)NC(=O)N(c2ccc([N+](=O)[O-])c(C(F)(F)F)c2)C1=O | – | inactive
36 | Cc1cc2c(cc1C(F)(F)F)N(C(=O)Nc1ccc(Oc3cccnc3C)nc1)CC2 | – | inactive
37 | CCCCCCCCCCCCO | 31 µM (active) | –
38 | CCCCCCCCOc1ccc(C(=O)c2ccccc2)c(O)c1 | – | inactive
39 | Cc1cn([C@H]2C[C@H](N=[N+]=[N-])[C@@H](CO)O2)c(=O)[nH]c1=O | – | inactive
40 | COc1cccc([C@H](O)C2CCN(CCc3ccc(F)cc3)CC2)c1OC | – | inactive
